Screens (PubChem)
Most compounds without a hit are left out; they make up all but 5.7% or so of the library.
Myeloid diff 2: induction of myeloid progenitor differentiation, primary screen, cell-based, flow cytometry, MLPCN library. ER-HoxA9 myeloid progenitors, lysozyme-GFP differentiation. 1% of 360,000 active. calls only at 10 µM. AID 624256, 2012;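 active = normalized GFP-positive differentiation at or above the plate's own cutoff, the solvent-only control mean plus 3 SD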;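 note: cells exposed to compound for four days before flow analysis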
MPTP block: mitochondrial permeability transition pore inhibitors, primary screen, biochemical, isolated mouse mitochondria, absorbance; Ca2+ swelling absorbance, 30 min; inhibition, % at 10 µM; 1.4% of 360,000 active; AID 602449, 2012;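 active = inhibition of 50% or more, scaled per plate between neutral and stimulator controls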;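 note: 0% = DMSO wells given calcium and 100% = 1 mM EGTA wells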
FAS-TE inh: FAS thioesterase domain inhibitors, primary screen, biochemical, fluorescence intensity, uHTS; Fatty acid synthase (Homo sapiens), P49327; recombinant FAS-TE, OMFH fluorogenic substrate, fluorescence endpoint; inhibition, % at 15 µM; 0.67% of 360,000 active; AID 602261, 2012;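 active = compounds whose normalised, plate-corrected inhibition of enzyme fluorescence in the single-dose primary screen is 50% or more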;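 note: 0% = DMSO with enzyme and 100% = substrate without enzyme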
GRIN3A LBD mod: binders of NR3A ligand-binding domain, primary screen, biophysical, differential scanning fluorimetry, uHTS; NR3A LBD differential scanning fluorimetry, Tm shift; 0% = protein alone, 100% = glycine-bound protein; Tm shift relative to glycine control, % at 25 µM; 2.5% of 340,000 active; AID 1259313, 2017;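 active = melting temperature shift of at least 10% of the positive control shift, at one fixed dose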
rCAG RNA binder: binders of r(CAG) RNA repeats, primary screen, biochemical, fluorescence; r(CAG) RNA repeat, TO-PRO-1 dye displacement fluorescence; inhibition, % at 3 µM; 1.3% of 370,000 active; AID 651821, 2012;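 active = inhibition above the plate cutoff, the mean of all test compounds on that plate plus 3 SD, cut at about 35% in these data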;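 note: 0% = DMSO alone and 100% = 100 µM mitoxantrone as full dye displacement; higher means more dye released from RNA so lower well fluorescence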
* = called active by the depositor; i = inactive; . = no result shown; + = active, no number; ! = repeats disagree.

SMILES	Myeloid diff 2	MPTP block	FAS-TE inh	GRIN3A LBD mod	rCAG RNA binder
O=C(/C=C/c1cccs1)c1cc(Cl)ccc1O	i	1	1	2	1
O=C(CC(SCCO)c1ccc([N+](=O)[O-])cc1)c1ccco1 (stereo not given)	.	-1	-4	40*	1
COc1ccc(/C=C/c2ccc3ccccc3[n+]2C)cc1OC	+	0	-5	2	.
CCCCc1nnn2c1C1c3cc(Br)ccc3CCN1C(=O)C2 (stereo not given)	.	.	.	.	0
COc1ccc(C(=O)N/C(=C/c2ccco2)C(=O)NC2CCS(=O)(=O)C2)cc1 (stereo not given)	i	1	-3	0	1
c1ccc(CCNc2ccccn2)nc1	i	0	-10	-1	4
CCCCOc1ccc2ccccc2c1C=O	i	-2	14	10*	1
COc1cc(NC(=O)c2ccc(NS(=O)(=O)c3c(C)noc3C)cc2)cc(OC)c1	i	0	-2	19*	18
C[C@H](O)[C@@H]1C(=O)N2CCc3c([nH]c4cccc(-c5ccccc5)c34)[C@@H]2C[C@@H]1N(C)C(=O)OCc1ccccc1	.	.	.	.	7
COC(=O)c1ccc(NC(=O)CSc2nc3[nH]ncc3c(=O)[nH]2)cc1	i	-2	-8	14*	0
CN(C)S(=O)(=O)c1ccc(C(=O)Nc2nnc(-c3ccco3)o2)cc1	i	2	-7	-2	4
N=C1c2ccccc2CN1NC(=O)CC12CC3CC(CC(C3)C1)C2	+	3	-8	-7	8
O=C(O)c1ccc(CSc2nnc(COc3ccccc3)o2)cc1	i	-1	-7	1	3
CC1SC(C)C(=O)N(CC(=O)NC2CCCCC2)C1=O (stereo not given)	i	0	-2	0	-2
O=C(N/N=C/c1ccncc1)c1cc2ccccc2cc1O	i	1	-2	13*	34
Cc1cccc(NC(=O)c2sc(Cl)nc2C)c1C	i	28	-2	-7	0
CCn1nnnc1SCC(=O)NCc1ccc2c(c1)OCO2	.	0	-9	-1	2
Cc1ccc(C(C)C)c(OCc2ccc(C(=O)N/N=C/c3ccc(O)c(O)c3)cc2)c1	i	42	1	34*	23
CCCN(CC(=O)Nc1ccccc1C)C(=O)C1CCCN(C(=O)c2ccc(Cl)cc2)C1 (stereo not given)	+	0	-3	3	-1
CCCCNC(=O)C[C@@H]1C(=O)N(CCc2ccc(Cl)cc2)/C2=C/CCCCC[C@@]21C(=O)OCC	.	.	.	.	1
CN(C)CCNC(=O)C(c1ccccc1)c1ccccc1	i	-1	-5	4	-1
COc1ccc(C)cc1S(=O)(=O)N1CCC2(CC1)OCCN2S(=O)(=O)c1cccs1	i	0	19	16*	1
O=C(CSc1nc(=O)[nH]c2c1CCCC2)Nc1cc(C(F)(F)F)cc(C(F)(F)F)c1	i	2	3	10*	1
COc1ccc(S(=O)(=O)Nc2ccc(-c3ccc(N4CCCC4)nn3)cc2)cc1C	i	-2	9	-8	10
CCOC(=O)N1CCN(S(=O)(=O)N2CCCC(C(=O)NCc3cccc(OC)c3)C2)CC1 (stereo not given)	+	-1	-1	-1	-5
SMILES	Myeloid diff 2	MPTP block	FAS-TE inh	GRIN3A LBD mod	rCAG RNA binder
O=C(Nc1cccc2ccccc12)c1ccc([N+](=O)[O-])s1	i	27	2	-5	3
COc1cccc(/C=N/NC(=O)c2nnn(-c3nonc3N)c2C(C)C)c1OCc1ccc(F)cc1	i	-2	27	6	.
COc1ccccc1NS(=O)(=O)c1cccc(NC(=O)NCCCl)c1	i	6	-5	-1	-1
O=C(O)CSc1ccc(NC(=O)Nc2ccccc2F)cc1	i	1	-7	10*	0
Cc1cccc(OCCCC(=O)Nc2ccc(S(=O)(=O)Nc3onc(C)c3C)cc2)c1	i	-6	-7	-5	48*
CCCCC(Nc1ncnc2ccccc12)C(=O)O (stereo not given)	i	-1	-5	-1	0
CCc1ccc(-c2csc(-c3c[nH]c4ccccc34)n2)cc1	i	4	37	39*	19
COc1cc(C(=O)N/N=C/c2ccc(OC(=O)c3ccccc3Cl)cc2)ccc1O	i	0	7	26*	11
O=S1(=O)c2ccccc2OC(COCc2ccccc2)CN1Cc1ccccc1 (stereo not given)	i	-1	23	18*	4
O=C(Nc1cccc(Br)c1)c1cc2ccccc2o1	.	22	28	32*	4
COP(=O)(O)CCOCCC(CC(C)C)NC(=O)OCc1ccccc1 (stereo not given)	.	.	.	.	5
